Bioassay records: PubChem, The Scripps Research Institute Molecular Screening Center
NOD2-RIPK2 inh: NOD2-RIPK2 protein interaction inhibition. inhibition, % at 4.98 µM. O43353. actives 0.38% (n = 360,000). AID 624267. CHO BLA complementation NOD2-RIPK2, CCF4 ratio; in the data active means inhibition above about 21%;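 further: 0% = vehicle only and 100% = reference blocker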
Target sequence (O43353 whole entry, looked up): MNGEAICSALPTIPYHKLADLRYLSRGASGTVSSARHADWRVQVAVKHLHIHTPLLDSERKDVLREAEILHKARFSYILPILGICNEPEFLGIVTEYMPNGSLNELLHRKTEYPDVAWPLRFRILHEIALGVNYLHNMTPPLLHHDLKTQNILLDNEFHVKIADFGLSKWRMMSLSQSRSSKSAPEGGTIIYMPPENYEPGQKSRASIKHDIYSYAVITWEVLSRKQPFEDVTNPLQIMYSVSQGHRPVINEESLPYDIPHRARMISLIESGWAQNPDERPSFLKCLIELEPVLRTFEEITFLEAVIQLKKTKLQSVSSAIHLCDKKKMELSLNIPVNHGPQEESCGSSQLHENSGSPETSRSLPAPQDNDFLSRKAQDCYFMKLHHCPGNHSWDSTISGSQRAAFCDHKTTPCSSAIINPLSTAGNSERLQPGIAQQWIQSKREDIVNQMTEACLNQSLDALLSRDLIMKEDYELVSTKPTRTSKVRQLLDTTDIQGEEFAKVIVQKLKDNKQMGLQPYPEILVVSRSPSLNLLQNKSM
TLR4 MyD88 comp: TLR4-MyD88 interaction inhibition in cells | inhibition, % at 8.4 µM | HeLa CL3-4 TLR4/MyD88 BLA complementation, FRET ratio | actives 0.18% (n = 200,000) | O00206+Q99836; in the data active means inhibition above about 25%;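 further: 0% = vehicle and 100% = reference inhibitor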
IDE cell activ: IDE (human) activation, cell-based; AID 493087; HEK cells, FAbeta-B cleavage, fluorescence polarization; 0% vehicle, 100% cell-free pure enzyme wells; actives 0.073% (n = 340,000); activation, % at 5.96 µM; P14735;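 active means activation above the mean of all tested compounds plus 3 SD, set per screening campaign, cut at about 17% in these data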
IDE cell inh: inhibitors of human insulin-degrading enzyme in cells. AID 434962. P14735. inhibition, % at 5.59 µM. HEK cells, FAbetaB cleavage, fluorescence polarization. actives 0.41% (n = 320,000);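 active means percent inhibition above the average of all tested compounds plus 3 SD, set per screening campaign, cut at about 16% in these data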;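 further: IDE supplied by intact live HEK cells; FP after avidin binding of uncleaved biotin substrate so inhibition keeps polarization high; 0% = DMSO wells and 100% = 60 µM reference IDE inhibitor Ii1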
TLR9-MyD88 inh: blocks human TLR9 binding to MyD88. CHO BLA complementation TLR9-MyD88, CCF4 FRET ratio. inhibition, % at 4.98 µM. actives 0.21% (n = 340,000). Q9NR96+Q99836;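 active means inhibition above the mean over all tested compounds plus 3 SD, cut at about 21% in these data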;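 further: 0% = DMSO only wells and 100% = clavulanate BLA inhibitor control wells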
NOD2 RIPK2 conf: confirmation of human NOD2-RIPK2 interaction inhibitors; shares compounds with NOD2-RIPK2 inh; CHO cells, NOD2-RIPK2 BLA complementation, CCF4 FRET; inhibition, % at 4.98 µM; actives 70% (n = 1,200); AID 624370;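 active means mean inhibition across replicates above a set limit taken from the earlier primary screen, cut at about 21% in these data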;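 further: 0% = DMSO-only wells and the high end = clavulanate BLA-blocked wells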
NOD2 BLA counter: NOD2-RIPK2 counterscreen BLA reporter activity. AID 624371. shares compounds with NOD2-RIPK2 inh. CHO BLA reporter, CCF4 FRET ratio. actives 57% (n = 1,200). inhibition, % at 4.98 µM;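 active means mean inhibition above the low-control mean inhibition plus three low-control SD, cut at about 11% in these data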;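 further: 0% = DMSO only wells and 100% = clavulanate high control wells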
Active calls of the source: *; · = not tested or not shown. Sampled rows, rich in hits. Any-hit rate of the full collection: about 0.87%.

SMILES	NOD2-RIPK2 inh	TLR4 MyD88 comp	IDE cell activ	IDE cell inh	TLR9-MyD88 inh	NOD2 RIPK2 conf	NOD2 BLA counter
Clc1nc(Cl)c2ncn(-c3ccccc3)c2n1	22*	·	8	·	5	41*	11*
O=C(CCN1C(=O)c2cccc3cccc(c23)C1=O)Nc1ccccc1	7	-8	1	-7	5	·	·
CN1CCN(c2nc(-c3ccccc3)c3cc(Cl)ccc3n2)CC1	8	1	1	-1	-15	·	·
Cn1cc(/C=C/C(=O)c2ccccc2)c2ccccc21	25*	·	-2	-2	10	25*	28*
Cc1ccc(-c2ccnc(=S)[nH]2)cc1	2	-8	-48	11	10	·	·
Nc1ccccc1C#Cc1ccc([N+](=O)[O-])cc1	26*	·	2	2	18	4	19*
COc1ccc(N2CCN(C(=O)C(=O)c3cc(OC)c(OC)c(OC)c3)CC2)cc1	-13	·	·	·	·	·	·
O=C(c1ccc(Br)cc1)C(CN1CCOCC1)c1ccccc1 (configuration not stated)	26*	·	-3	1	14	27*	-3
COc1ccc(-c2csc(-c3cc4ccccc4oc3=N)n2)cc1	31*	12	2	6	19	16	23*
CCCC[C@@H]1CC2=C(C(=O)OC(C)(C)O2)[C@@H](c2ccc(F)cc2)O1	-2	·	·	·	·	·	·
O=C(C[n+]1ccccc1)c1ccc(NC(=O)c2ccccc2)cc1	35*	15	-2	2	0	-1	-7
Cc1ccc2nc(N(CCN(C)C)C(=O)/C=C/c3cccs3)sc2c1	22*	-15	6	-3	16	32*	25*
CC1=C(C)CS(=O)N(S(=O)(=O)c2ccc(Cl)cc2)C1 (configuration not stated)	37*	0	-4	-1	9	29*	3
CCOC(=O)C1=C(C)Nc2ncnn2C1c1cc(Br)ccc1F (configuration not stated)	1	-14	3	2	-3	·	·
Cc1ccccc1CS(=O)(=O)c1nnc([C@H](CC(C)C)NC(=O)OC(C)(C)C)o1	26*	11	-4	0	0	42*	-5
N#Cc1ccc2sn(-c3ccccc3)c(=O)c2c1	25*	·	·	·	10	50*	12*
CCN(C(=O)CN1C(=O)NC(c2ccccc2)(c2ccc(C)c(C)c2)C1=O)C1CCCCC1 (configuration not stated)	20	·	2	4	14	·	·
COc1ccc(CNC(=O)CS(=O)CC(=O)O)cc1OC (configuration not stated)	-10	6	2	3	-5	·	·
Cc1cccc(NC(=O)CSCC(=O)Nc2cc(S(=O)(=O)N3CCOCC3)ccc2OC(C)C)c1	21*	·	0	-4	-1	4	-4
O=C(NCCc1ccccc1)C1Cc2c(-c3ccccc3)ccnc2O1 (configuration not stated)	-6	·	·	·	·	·	·
CCCCCn1c2c(c(=N)c3ccccc31)CCC2	-13	·	-2	6	-4	·	·
O=C(Nc1ccc2ccccc2c1)C(c1ccccc1F)n1c(=O)c(-c2cc3ccccc3[nH]2)nc2ccccc21 (configuration not stated)	45*	·	·	·	·	42*	67*
O=C(Nc1sc2c(c1C(=O)O)CCCC2)c1ccccc1Cl	2	·	9	0	4	·	·
O=C(NC1CCCCC1)C(c1ccccc1F)n1c(=O)c(-c2cc3ccccc3[nH]2)nc2ccccc21 (configuration not stated)	45*	·	·	·	·	42*	66*
COc1ccc(-c2noc(-c3cc4ccccc4oc3=O)n2)cc1	·	1	·	-2	·	·	·
